Source: PubChem BioAssay AID1508600 (Functional Genomics Laboratory (NCATS/FGL), 2020)
Among all 53,000 sequences or so, about 3,700 (7%) were called active. The full list was thinned out, with actives kept by preference. Values without a mark were called inactive.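 How the source made its calls: active means gene knockdowns whose robust z-score for IL-1 alpha signal is at least 2 or at most -2, so actives lie on both sides; inactive means the rest.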

Assay: Components of the Cytosolic LPS Sensing Pathway: Gene Identification via Genome-wide siRNA Screen
Conditions: RAW264.7 macrophages, IL-1a HTRF, actives lie on both sides, screened at 100 nM (by protocol), cells primed 5 h with Pam3CSK4 first
From the text: Non-canonical inflammasome activation by cytosolic LPS is a critical component of the host response to Gram-negative bacterial infection, however we lack a comprehensive understanding of the cellular processes that control this pathway. Here we describe a genome-wide siRNA screen to identify genes regulating the mouse macrophage IL-1 alpha response to cytosolic LPS.
RAW264.7 cells were maintained in complete DMEM media, comprising DMEM with 4.5 g/L glucose, 10% FBS (Gemini Bio-Products, West Sacramento, CA), 2 mM Glutamine (Lonza) and 20 mM HEPES (Lonza), hereafter complete DMEM.
The RNAi screen was conducted in 384-well format using the Ambion Silencer Mouse Genome siRNA Library (#4391425), which consists of three unique, nonoverlapping, nonpooled siRNAs for each of 17,000 gene targets. siRNA reagents ([…]) were stamped into 384-well white flat-bottom microplates (Corning, 3570) using a Velocity11 VPrep liquid handling system (Agilent) integrated into a BioCel robotic platform (Agilent) in columns 1-22, leaving columns 23-24 empty for negative (Ambion, Negative control #1) and positive (mouse Casp4) controls, respectively. The median value of each plate's negative control column was used to normalize sample wells, and the positive control was used to assess transfection efficiency and assay performance.
Lipofectamine RNAiMAX Transfection Reagent ([…]; Invitrogen) was added in […] serum-free, antibiotic-free media to plate wells using a Thermo Scientific Matrix WellMate and Microplate Stacker. Plates were incubated for 45 min at room temperature to allow for the sufficient formation of siRNA-lipid complexes. Cells were seeded at a density of 1x10^4 cells per well in 20 microL media containing 20% (vol/vol) FBS without antibiotics. The final concentration of siRNA in each well was 100 nM. Cells were cultured for 48h at 37 degrees C in 5% CO2 before addition of […] of TLR ligand Pam3CSK4 for 5 hours. The medium was then removed, replaced with […] growth media and cell were transfected with […] of LipidA and TransIT-TKO (Mirus) for 24 hour. At the end of the LipidA treatment, […] of supernatant was transferred to a 384 Greiner Bio-one non-binding low volume plate and […] of IL-1a HTRF reagent (Cisbio, 62MIL1APEH) was added and incubated at room temperature overnight. The plates were read on an EnVision plate reader (PerkinElmer). Cell viability was measured by adding 20ul Cell Titer Glo to the original plate and running a luminescence read on the EnVision. The quantified IL-1a signal for each siRNA gene-targeted well was divided by the median of the negative control wells and multiplied by 100 to achieve a negative control normalized value for each well/siRNA. This normalized value was then used to generate a robust z-score by first taking the log of each value and then by subtracting the median and dividing by the […].

Point of comparison: GGCAUGUAAUUUGAUGAUCTT against Mansc1, z-score -1.48. Against it:
- CGGUAAUCUUAUGACAACUTT against Gpc6 — higher, 1.06
- GGGCCUUAAUUUUCCUUUUTT against Podxl — higher, -0.107
- GCCCAUCUGAUGAAUACAATT against Mrto4 — higher, 1.45
- GGCACAAUUAGCUAAGAAUTT against Abi3bp — lower, -1.87
- GGUCUGAUUCACCAUAAUUTT against Sspn — higher, 0.313
- GGAGAUUUUGGUGGCUAUUTT against Uqcrfs1 — higher, -1.1
- GGAACACUGGAAAAAUGUUTT against Ldhc — higher, 0.176
- GGCGGUGAAGUCUAAGGCATT against H1f5 — higher, 1.54
- GGUGUGUGGUUUUUAAUAATT against Abhd3 — higher, -0.692
- GGGAGUUUCAGACCAGUGUTT against Atp5g3 — higher, -0.097
- CCAUGGACUUUCUCGAAGATT against Ceacam11 — higher, 0.612
- GCAGGUUCAUACGAUCCAGTT against Plekha3 — higher, -0.7
- CGGAUACCGUAGUUUGGUGTT against Lipe — higher, 1.51
- GGUGAACGACUCCAUGUAUTT against Nectin1 — higher, -0.448
- CGUGGUUGAACUUUGUCCGTT against C1qtnf12 — higher, -0.569
- GGAAACUUGAUUAUUUAGGTT against Vrk2 — higher, 0.915
- CCAAAUGAAAUUAGUCCUCTT against Eif5 — higher, -0.347
- GGCGGCAAGCAACAACAAUTT against Ssbp1 — higher, 0.155
- GGAUGUGGUUCGAGUAUGGTT against Pou5f1 — higher, 1.79
- GGUGAAAAGAUCAGAAUACTT against Fahd1 — higher, -1.03
- GGAAGAGUUGGAAAUUUACTT against Gdpd3 — higher, -0.166
- GCAUCCUGAUCACUUAACATT against Cep170 — higher, -0.732

In the case of GGAUUUAUUGACCUCUUAATT against Sp8, the z-score is reported as 2.41 (active).
In the case of GGAUGUCUAACCCAAAUAGTT against Ly6e, the z-score is reported as 2.74 (active).
In the case of GGUGAUCCUUCUUUUUUACTT against Sgo1, the z-score is reported as -2.01 (active).
With GGCAUCAAGUGACUUAUAATT against Zfp772 the z-score was 2.47 (active).
In the case of CGGGUUUAGGAGCAACCUUTT against Zdhhc4, the z-score is reported as -3.02 (active).
For CCAAAACAUUAACCUGAAGTT against Pla2g6, the z-score was -2.34 (active).
For GGAAGAGAAUCAAGAGCCATT against Lrrc10, the z-score was -2.65 (active).
